# Data: paper PMC7862700, “An all-to-all approach to the identification of sequence-specific readers for epigenetic DNA modifications on cytosine”
# What was measured:
# Assay in all cases: DAPPL (digital affinity profiling via proximity ligation, sequencing); 10 mM Tris-HCl pH 7.5, 50 mM NaCl, 1 mM DTT, 4% glycerol, room temperature, 30 min; GST-TFs on glutathione beads, 16-mer random dsDNA library, 0.1% formaldehyde crosslink after washing; high values mean tight binding
# FEV = target: T1, FEV (Homo sapiens, UniProt Q99581 1-238); details: protein: recombinant; tags: N-terminal GST; dsDNA, one strand shown
# T1 sequence: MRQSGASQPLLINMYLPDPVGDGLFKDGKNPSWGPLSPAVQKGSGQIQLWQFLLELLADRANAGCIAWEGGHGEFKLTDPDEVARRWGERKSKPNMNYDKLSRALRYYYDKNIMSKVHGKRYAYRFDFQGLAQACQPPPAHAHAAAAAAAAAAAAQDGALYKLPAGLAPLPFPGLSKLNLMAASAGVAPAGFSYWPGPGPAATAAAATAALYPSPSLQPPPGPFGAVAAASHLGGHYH
# Summary of the method: (§1)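 A tag-only sample was pooled with DNA-barcoded human transcription factors that had been expressed in yeast as GST fusions and captured on glutathione beads. The pools were incubated for 30 min at room temperature with 200 nmole of a random double-stranded 16-mer DNA library in Tris/NaCl/DTT/glycerol buffer, then washed, crosslinked with 0.1% formaldehyde, proximity-ligated (BsaI/T4 ligase, 1 h, 37 °C), PCR-amplified and sequenced on an Illumina NextSeq500. Binding signal is each hexamer's read frequency for a factor divided by its frequency for the tag-only sample.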
# ETV5 = ETV5 (Homo sapiens, UniProt P41161 1-510); details: protein: recombinant; tags: N-terminal GST; dsDNA, one strand shown
# ETV5, sequence (P41161 whole entry): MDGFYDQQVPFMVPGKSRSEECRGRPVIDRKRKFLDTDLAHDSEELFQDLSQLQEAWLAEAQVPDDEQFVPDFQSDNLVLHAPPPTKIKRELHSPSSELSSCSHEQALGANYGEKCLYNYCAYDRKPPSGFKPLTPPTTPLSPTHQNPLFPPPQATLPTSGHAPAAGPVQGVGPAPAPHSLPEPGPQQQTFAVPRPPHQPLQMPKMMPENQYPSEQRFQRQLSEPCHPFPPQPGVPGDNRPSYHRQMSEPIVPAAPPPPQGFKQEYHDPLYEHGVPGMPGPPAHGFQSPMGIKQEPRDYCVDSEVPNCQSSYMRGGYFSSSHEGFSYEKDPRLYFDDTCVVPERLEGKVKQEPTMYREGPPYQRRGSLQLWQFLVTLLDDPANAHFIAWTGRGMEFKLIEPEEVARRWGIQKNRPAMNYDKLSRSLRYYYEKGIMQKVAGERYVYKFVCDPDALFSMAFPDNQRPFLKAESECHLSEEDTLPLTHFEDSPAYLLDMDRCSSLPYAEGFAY
# Summary of the method: as §1
# HSF1 = HSF1 (Homo sapiens, UniProt Q00613 1-529); details: protein: recombinant; tags: N-terminal GST; chain copies: 3; dsDNA, one strand shown
# HSF1, sequence (Q00613 whole entry): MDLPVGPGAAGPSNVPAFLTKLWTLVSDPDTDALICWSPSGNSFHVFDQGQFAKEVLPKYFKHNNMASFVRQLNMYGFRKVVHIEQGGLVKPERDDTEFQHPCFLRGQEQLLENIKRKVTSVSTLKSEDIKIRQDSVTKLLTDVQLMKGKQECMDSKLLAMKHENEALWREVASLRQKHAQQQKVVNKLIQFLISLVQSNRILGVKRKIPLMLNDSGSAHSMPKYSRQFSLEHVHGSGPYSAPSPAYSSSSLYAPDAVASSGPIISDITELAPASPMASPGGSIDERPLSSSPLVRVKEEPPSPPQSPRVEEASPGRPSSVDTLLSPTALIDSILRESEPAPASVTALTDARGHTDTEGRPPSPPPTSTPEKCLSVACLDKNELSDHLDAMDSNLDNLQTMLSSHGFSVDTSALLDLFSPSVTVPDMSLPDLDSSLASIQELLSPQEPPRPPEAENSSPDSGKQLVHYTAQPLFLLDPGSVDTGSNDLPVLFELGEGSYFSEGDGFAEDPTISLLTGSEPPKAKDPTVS
# Summary of the method: as §1
# SPIC = target: T2, SPIC (Homo sapiens, UniProt Q8N5J4 1-248); details: protein: recombinant; tags: N-terminal GST; dsDNA, one strand shown
# T2 sequence: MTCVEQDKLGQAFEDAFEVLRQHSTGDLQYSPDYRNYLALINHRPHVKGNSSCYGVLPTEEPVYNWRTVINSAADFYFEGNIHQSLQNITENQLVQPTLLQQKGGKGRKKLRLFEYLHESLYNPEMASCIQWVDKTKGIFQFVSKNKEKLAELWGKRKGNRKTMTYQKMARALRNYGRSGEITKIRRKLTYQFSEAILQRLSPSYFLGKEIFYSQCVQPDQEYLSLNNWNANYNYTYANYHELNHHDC
# Summary of the method: as §1
# ELF4 = ELF4 (Homo sapiens, UniProt Q99607 1-663); details: protein: recombinant; tags: N-terminal GST; dsDNA, one strand shown
# ELF4, sequence (Q99607 whole entry): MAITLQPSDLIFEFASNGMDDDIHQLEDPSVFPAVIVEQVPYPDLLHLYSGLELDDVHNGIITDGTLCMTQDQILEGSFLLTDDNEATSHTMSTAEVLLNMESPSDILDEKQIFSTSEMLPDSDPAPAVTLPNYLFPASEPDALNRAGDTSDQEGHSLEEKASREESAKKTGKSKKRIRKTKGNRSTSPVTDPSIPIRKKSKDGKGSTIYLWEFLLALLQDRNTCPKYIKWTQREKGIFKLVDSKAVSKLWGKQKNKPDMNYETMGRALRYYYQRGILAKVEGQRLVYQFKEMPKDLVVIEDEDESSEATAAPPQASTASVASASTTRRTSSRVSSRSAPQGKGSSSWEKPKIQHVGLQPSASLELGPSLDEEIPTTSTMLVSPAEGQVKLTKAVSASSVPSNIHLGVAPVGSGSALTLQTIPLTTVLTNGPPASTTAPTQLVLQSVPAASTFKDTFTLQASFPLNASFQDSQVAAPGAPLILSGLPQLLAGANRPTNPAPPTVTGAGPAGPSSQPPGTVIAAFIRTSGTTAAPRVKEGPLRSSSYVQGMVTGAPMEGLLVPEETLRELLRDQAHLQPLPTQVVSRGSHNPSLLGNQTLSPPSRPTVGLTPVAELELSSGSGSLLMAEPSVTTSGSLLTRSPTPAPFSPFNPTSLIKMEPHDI
# Summary of the method: as §1
# ELK4 = target: T3, ELK4 (Homo sapiens, UniProt P28324-2 1-405); details: protein: recombinant; tags: N-terminal GST; dsDNA, one strand shown
# T3 sequence: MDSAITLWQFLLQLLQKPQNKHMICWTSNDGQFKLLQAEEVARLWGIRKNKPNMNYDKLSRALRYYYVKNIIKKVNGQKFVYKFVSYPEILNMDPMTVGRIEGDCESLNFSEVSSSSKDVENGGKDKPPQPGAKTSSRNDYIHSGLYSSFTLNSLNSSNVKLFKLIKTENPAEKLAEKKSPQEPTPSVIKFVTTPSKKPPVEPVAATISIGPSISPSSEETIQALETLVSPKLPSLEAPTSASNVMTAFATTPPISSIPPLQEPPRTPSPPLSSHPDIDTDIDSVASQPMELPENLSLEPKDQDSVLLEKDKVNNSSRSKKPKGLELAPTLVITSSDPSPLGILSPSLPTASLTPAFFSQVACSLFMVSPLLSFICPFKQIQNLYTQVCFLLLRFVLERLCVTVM
# Summary of the method: as §1
# ETV2 = target: T4, ETV2 (Homo sapiens, UniProt O00321 1-342); details: protein: recombinant; tags: N-terminal GST; dsDNA, one strand shown
# T4 sequence: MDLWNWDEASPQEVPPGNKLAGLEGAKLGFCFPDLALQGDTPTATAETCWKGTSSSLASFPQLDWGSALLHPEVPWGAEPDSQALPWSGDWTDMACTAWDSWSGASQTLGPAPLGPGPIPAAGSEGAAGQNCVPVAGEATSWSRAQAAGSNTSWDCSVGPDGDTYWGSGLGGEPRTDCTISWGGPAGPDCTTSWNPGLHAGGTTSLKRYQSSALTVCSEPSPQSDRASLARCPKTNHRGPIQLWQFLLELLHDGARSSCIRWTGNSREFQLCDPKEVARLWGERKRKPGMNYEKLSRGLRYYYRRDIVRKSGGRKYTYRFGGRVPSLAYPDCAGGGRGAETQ
# Summary of the method: as §1
# ELF3 = target: T5, ELF3 (Homo sapiens, UniProt P78545 1-371); details: protein: recombinant; tags: N-terminal GST; dsDNA, one strand shown
# T5 sequence: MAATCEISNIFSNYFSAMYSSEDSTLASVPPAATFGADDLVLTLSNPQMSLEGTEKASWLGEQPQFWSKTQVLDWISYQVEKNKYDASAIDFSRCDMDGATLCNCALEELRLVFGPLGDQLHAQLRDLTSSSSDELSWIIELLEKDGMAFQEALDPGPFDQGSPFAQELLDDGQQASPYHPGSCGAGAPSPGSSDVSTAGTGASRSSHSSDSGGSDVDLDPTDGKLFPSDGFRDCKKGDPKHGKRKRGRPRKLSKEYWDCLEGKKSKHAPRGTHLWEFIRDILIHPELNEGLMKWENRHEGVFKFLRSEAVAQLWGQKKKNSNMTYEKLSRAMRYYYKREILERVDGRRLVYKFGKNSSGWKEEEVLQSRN
# Summary of the method: as §1
# CRX = CRX (Homo sapiens, UniProt O43186 1-299); details: protein: recombinant; tags: N-terminal GST; dsDNA, one strand shown
# CRX, sequence (O43186 whole entry): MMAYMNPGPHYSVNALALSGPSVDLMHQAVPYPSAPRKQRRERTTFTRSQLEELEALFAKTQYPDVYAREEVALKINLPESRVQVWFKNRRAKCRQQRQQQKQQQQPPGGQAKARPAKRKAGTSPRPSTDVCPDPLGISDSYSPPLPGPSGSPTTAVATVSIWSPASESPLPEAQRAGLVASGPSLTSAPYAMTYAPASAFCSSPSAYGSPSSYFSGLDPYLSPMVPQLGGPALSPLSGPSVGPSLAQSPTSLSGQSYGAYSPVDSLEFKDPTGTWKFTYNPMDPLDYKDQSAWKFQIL
# Summary of the method: as §1
# ETV1 = ETV1 (Homo sapiens, UniProt P50549 1-477); details: protein: recombinant; tags: N-terminal GST; dsDNA, one strand shown
# ETV1, sequence (P50549 whole entry): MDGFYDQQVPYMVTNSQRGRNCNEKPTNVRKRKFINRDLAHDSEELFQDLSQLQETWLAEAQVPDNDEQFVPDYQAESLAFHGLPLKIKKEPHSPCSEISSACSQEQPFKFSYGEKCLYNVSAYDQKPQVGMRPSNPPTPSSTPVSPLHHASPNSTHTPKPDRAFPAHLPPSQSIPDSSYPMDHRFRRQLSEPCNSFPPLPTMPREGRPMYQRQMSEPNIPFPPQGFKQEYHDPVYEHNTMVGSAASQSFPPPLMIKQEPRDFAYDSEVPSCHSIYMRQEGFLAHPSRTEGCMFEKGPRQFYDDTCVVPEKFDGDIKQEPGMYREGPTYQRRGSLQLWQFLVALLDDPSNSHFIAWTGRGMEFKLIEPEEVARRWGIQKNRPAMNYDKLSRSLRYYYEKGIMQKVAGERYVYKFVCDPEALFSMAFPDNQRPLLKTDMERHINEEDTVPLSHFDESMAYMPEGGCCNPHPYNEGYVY
# Summary of the method: as §1
# ERF = target: T6, ERF (Homo sapiens, UniProt P50548 1-548); details: protein: recombinant; tags: N-terminal GST; dsDNA, one strand shown
# T6 sequence: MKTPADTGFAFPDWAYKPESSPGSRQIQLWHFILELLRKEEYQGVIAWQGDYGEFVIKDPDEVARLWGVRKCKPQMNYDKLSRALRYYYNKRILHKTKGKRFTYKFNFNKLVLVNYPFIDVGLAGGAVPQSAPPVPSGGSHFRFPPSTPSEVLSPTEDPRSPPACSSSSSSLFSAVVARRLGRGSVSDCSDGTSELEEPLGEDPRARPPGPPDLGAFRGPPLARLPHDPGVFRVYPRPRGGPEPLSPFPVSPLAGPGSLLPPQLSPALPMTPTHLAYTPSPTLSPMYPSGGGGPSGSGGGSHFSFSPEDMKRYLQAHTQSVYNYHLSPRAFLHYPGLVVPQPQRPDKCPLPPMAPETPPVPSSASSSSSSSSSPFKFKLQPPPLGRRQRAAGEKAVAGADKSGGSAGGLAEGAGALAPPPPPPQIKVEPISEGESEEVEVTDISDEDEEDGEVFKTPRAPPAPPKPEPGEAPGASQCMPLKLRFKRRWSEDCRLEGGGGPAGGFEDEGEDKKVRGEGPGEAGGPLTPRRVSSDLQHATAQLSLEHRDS
# Summary of the method: as §1
# ETV3L = target: T7, ETV3L (Homo sapiens, UniProt Q6ZN32 1-361); details: protein: recombinant; tags: N-terminal GST; dsDNA, one strand shown
# T7 sequence: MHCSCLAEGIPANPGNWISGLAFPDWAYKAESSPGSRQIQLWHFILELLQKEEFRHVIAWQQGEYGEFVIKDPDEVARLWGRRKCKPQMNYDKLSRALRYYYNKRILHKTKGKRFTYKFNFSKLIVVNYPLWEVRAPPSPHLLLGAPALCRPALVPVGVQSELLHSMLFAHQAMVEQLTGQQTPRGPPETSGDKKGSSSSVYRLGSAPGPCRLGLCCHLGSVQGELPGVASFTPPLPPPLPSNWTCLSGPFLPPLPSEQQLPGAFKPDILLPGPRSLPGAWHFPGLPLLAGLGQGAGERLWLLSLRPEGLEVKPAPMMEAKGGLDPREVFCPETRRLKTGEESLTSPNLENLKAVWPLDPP
# Summary of the method: as §1
# ETS2 = target: T8, ETS2 (Homo sapiens, UniProt P15036 1-469); details: protein: recombinant; tags: N-terminal GST; dsDNA, one strand shown
# T8 sequence: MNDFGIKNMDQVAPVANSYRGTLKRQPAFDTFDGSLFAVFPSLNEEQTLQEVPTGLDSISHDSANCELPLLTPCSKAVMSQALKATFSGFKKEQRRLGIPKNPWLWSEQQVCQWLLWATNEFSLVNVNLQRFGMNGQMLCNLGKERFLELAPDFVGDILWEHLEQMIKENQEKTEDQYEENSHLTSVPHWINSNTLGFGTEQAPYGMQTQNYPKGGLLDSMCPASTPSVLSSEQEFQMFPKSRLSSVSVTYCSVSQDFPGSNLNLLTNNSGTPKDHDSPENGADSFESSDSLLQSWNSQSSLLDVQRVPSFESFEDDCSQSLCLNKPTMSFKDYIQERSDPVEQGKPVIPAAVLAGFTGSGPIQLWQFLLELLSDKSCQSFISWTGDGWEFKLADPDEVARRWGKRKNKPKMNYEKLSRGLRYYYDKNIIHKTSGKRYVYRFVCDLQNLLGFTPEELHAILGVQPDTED
# Summary of the method: as §1
# SPDEF = target: T9, SPDEF (Homo sapiens, UniProt O95238 1-335); details: protein: recombinant; tags: N-terminal GST; dsDNA, one strand shown
# T9 sequence: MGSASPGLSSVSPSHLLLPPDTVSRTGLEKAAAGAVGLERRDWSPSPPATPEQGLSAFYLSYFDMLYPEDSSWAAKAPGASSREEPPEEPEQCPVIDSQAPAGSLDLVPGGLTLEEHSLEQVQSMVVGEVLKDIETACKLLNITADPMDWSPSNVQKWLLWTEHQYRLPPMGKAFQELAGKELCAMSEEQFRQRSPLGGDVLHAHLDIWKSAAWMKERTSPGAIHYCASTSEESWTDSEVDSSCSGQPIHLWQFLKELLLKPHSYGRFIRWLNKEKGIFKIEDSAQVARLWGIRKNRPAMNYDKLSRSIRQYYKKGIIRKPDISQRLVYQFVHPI
# Summary of the method: as §1
# ETV7 = target: T10, ETV7 (Homo sapiens, UniProt Q9Y603 1-341); details: protein: recombinant; tags: N-terminal GST; dsDNA, one strand shown
# T10 sequence: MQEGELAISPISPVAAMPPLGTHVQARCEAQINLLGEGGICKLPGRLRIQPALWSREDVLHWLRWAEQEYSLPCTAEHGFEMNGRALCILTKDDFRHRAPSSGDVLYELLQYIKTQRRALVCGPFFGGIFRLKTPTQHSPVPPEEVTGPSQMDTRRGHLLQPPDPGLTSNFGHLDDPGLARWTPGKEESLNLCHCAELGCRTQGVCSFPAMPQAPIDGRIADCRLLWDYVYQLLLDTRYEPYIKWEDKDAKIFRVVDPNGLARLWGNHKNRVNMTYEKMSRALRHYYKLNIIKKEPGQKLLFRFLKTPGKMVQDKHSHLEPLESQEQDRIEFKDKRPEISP
# Summary of the method: as §1
# ELF5 = target: T11, ELF5 (Homo sapiens, UniProt Q9UKW6-2 1-255); details: protein: recombinant; tags: N-terminal GST; dsDNA, one strand shown
# T11 sequence: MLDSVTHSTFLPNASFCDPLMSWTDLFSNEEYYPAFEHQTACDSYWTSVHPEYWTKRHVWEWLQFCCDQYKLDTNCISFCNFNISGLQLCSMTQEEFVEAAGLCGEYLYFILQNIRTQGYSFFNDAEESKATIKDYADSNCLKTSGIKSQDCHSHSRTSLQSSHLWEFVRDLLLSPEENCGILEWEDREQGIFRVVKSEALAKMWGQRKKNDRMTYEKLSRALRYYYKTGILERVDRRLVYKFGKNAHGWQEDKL
# Summary of the method: as §1
# ETV3 = target: T12, ETV3 (Homo sapiens, UniProt P41162-2 1-143); details: protein: recombinant; tags: N-terminal GST; dsDNA, one strand shown
# T12 sequence: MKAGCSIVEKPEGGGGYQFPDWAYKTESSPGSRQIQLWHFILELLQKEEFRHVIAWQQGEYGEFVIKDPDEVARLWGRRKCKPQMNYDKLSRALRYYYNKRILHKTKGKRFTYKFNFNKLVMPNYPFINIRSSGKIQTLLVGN
# Summary of the method: as §1
# ETV6 = ETV6 (Homo sapiens, UniProt P41212 1-452); details: protein: recombinant; tags: N-terminal GST; dsDNA, one strand shown
# ETV6, sequence (P41212 whole entry): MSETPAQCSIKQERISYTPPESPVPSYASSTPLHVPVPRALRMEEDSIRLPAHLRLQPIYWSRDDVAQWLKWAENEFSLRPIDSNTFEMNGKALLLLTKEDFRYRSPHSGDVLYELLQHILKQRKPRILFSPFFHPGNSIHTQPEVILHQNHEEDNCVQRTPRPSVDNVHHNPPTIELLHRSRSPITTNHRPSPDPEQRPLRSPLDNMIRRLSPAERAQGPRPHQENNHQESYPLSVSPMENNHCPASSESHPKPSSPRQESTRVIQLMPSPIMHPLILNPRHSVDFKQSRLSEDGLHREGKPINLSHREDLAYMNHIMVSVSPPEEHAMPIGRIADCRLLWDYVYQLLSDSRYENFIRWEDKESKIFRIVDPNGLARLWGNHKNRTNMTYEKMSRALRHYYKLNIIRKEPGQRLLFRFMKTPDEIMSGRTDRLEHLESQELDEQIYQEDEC
# Summary of the method: as §1
sequence,measurement,setting,value
TTATTC,binding signal,FEV,"1.39 fold enrichment (6-mer frequency, TF over GST control)"
same,binding signal,ETV5,"1.33 fold enrichment (6-mer frequency, TF over GST control)"
same,binding signal,HSF1,"2.13 fold enrichment (6-mer frequency, TF over GST control)"
same,binding signal,SPIC,"1.45 fold enrichment (6-mer frequency, TF over GST control)"
same,binding signal,ELF4,"1.41 fold enrichment (6-mer frequency, TF over GST control)"
same,binding signal,ELK4,"1.31 fold enrichment (6-mer frequency, TF over GST control)"
same,binding signal,ETV2,"1.54 fold enrichment (6-mer frequency, TF over GST control)"
same,binding signal,ELF3,"1.24 fold enrichment (6-mer frequency, TF over GST control)"
same,binding signal,CRX,"2.37 fold enrichment (6-mer frequency, TF over GST control)"
same,binding signal,ETV1,"1.36 fold enrichment (6-mer frequency, TF over GST control)"
same,binding signal,ERF,"1.45 fold enrichment (6-mer frequency, TF over GST control)"
same,binding signal,ETV3L,"1.47 fold enrichment (6-mer frequency, TF over GST control)"
same,binding signal,ETS2,"1.37 fold enrichment (6-mer frequency, TF over GST control)"
same,binding signal,SPDEF,"1.41 fold enrichment (6-mer frequency, TF over GST control)"
same,binding signal,ETV7,"1.43 fold enrichment (6-mer frequency, TF over GST control)"
same,binding signal,ELF5,"1.34 fold enrichment (6-mer frequency, TF over GST control)"
same,binding signal,ETV3,"1.29 fold enrichment (6-mer frequency, TF over GST control)"
same,binding signal,ETV6,"1.32 fold enrichment (6-mer frequency, TF over GST control)"
